Sm TGR block – inhibitors of Schistosoma mansoni thioredoxin glutathione reductase; Potency, µM (top dose mostly 114 µM), usual class: inhibitors; purified TGR, DTNB reduction, TNB absorbance 405 nm; Q962Y6; 360,000 compounds, 3% hits; also: nearly all actives have a fitted effect of over 60% in size
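First, TGR (20 nM dispensed) and NADPH were mixed with compound. Second, a 15 min room-temperature incubation followed. Third, further NADPH and then DTNB were added to start the reaction. Finally, TNB absorbance was monitored kinetically.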
Pf growth 96h – P. falciparum growth inhibition at 96 hours. Potency, µM (doses to about 28.7 µM), actives largely listed as inhibitors. AID 504834. 320,000 compounds, 6.9% hits. P. falciparum luciferase reporter growth, 96 h
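Luminescence readout: decreased luciferase signal marks inhibited growth of reporter-expressing P. falciparum in infected red cells (2% hematocrit, 0.05% parasitemia final), exposed to compound two generations (96 h, 37 C, 5% CO2).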
AmpC inh no detg – inhibitors of E. coli AmpC beta-lactamase without detergent | P00811 | AmpC nitrocefin hydrolysis, absorbance 480 nm, 0.0001% Triton | Potency, µM (highest dose often 57.1 µM), actives largely listed as inhibitors | 330,000 compounds, 0.52% hits; also: nearly all actives have a fitted effect of over 20% in size
Target sequence (P00811 whole entry, looked up): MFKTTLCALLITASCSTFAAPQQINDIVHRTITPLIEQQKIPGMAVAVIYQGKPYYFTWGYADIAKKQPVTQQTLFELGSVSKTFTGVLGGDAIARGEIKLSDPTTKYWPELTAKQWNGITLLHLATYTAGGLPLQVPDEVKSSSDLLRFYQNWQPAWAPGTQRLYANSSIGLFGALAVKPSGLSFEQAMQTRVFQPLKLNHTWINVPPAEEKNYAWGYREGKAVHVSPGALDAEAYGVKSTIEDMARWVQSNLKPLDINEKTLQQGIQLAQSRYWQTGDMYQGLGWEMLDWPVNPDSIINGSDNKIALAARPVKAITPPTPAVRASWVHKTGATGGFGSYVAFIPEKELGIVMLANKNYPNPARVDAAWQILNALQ
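20 mM phosphate pH 7.0 + 0.01% (detergent screen) or 0.0001% Triton X-100; 5.3 nM AmpC reagent; cpd preinc 15 min RT; nitrocefin (800 uM stock) to start; A480 q20 s × 4 min; Activity was normalised to no-enzyme and no-compound control wells.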
Pf growth 48h – inhibits P. falciparum growth in the first generation, 48 h; 310,000 compounds, 5.9% hits; AID 504832; P. falciparum luciferase growth in erythrocytes, 48 h; Potency, µM (doses to about 28.7 µM), actives largely listed as inhibitors
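Luminescence readout; reporter = integrated firefly luciferase in P. falciparum. RBC culture at 2% hematocrit, 0.1% parasitemia final, 37 C/5% CO2; decreased signal taken as growth inhibition.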
SARS PLpro yeast – blocks SARS-CoV papain-like protease in a yeast assay; S. cerevisiae expressing SARS-CoV PLpro, growth rescue; Potency, µM (doses to about 32.9 µM), usual class: activators; 330,000 compounds, 0.19% hits; AID 485353; calls by dose curve; also: nearly all actives have a fitted effect of over 55% in size
AmpC detergent – inhibitors of E. coli AmpC beta-lactamase with detergent; 370,000 compounds, 0.041% hits; AID 485294; Potency, µM (top dose mostly 114 µM), hits mostly inhibitors; AmpC hydrolysis of nitrocefin, absorbance 480 nm, 0.01% Triton; P00811; also: nearly all actives have a fitted effect of over 25% in size
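AmpC (5.3 nM in the dispensed reagent) in 20 mM phosphate pH 7.0 with 0.01% (detergent screen) or 0.0001% Triton X-100 was preincubated with compounds for 15 min at room temperature. Nitrocefin was then added from an 800 uM solution, and hydrolysis was followed at 480 nm.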
Of the large screens only hits and unclear results are named; the others gave an inactive call. Hits are enriched below; roughly 12% of the tested compounds scored in any of these assays. Unless noted, calls follow the shape of the dose curve; as a rule, active = well fitted curve in the direction sought with a large enough effect; inconclusive = small, poorly fitted or top-dose-only effect, or another doubt; inactive = no such curve, though single readings can be large; an effect the other way counts as inactive or inconclusive.

COc1ccc(C(=O)NCc2ccc3c(c2)CCN3C(=O)c2ccc(Cl)cc2)c(OC)c1	none (no result: Pf growth 96h, AmpC inh no detg, Pf growth 48h, SARS PLpro yeast)
COc1cccc(C(=O)C2CCCN(Cc3cccc(OCCO)c3)C2)c1 (configuration not stated)	Pf growth 96h 4.65µM, Pf growth 48h inconclusive, AmpC detergent inconclusive
CN(C)S(=O)(=O)c1cccc(C(=O)OCC(=O)Nc2sccc2C(N)=O)c1	Pf growth 96h 3.7µM, Pf growth 48h 1.9µM, AmpC detergent inconclusive
Cc1ccc(S(=O)(=O)N2CCOC23CCN(S(=O)(=O)c2c(C)cc(C)cc2C)CC3)cc1	Pf growth 96h 4.7µM, Pf growth 48h inconclusive
O=C(COC(=O)CNC(=O)c1ccccc1F)Nc1cccc(S(=O)(=O)N2CCCCCC2)c1	AmpC detergent inconclusive
O=C(NCc1ccc2c(c1)CCN2C(=O)c1ccccc1)c1ccco1	none (no result: Pf growth 96h, AmpC inh no detg, Pf growth 48h, SARS PLpro yeast)
COc1cc2c(cc1OC)C(C(=O)NCCC(C)C)C1CCCCN1C2=O (configuration not stated)	Pf growth 96h inconclusive, AmpC detergent inconclusive
CCOCCCNC(=O)C(NC(=O)c1cnccn1)c1ccc(C)cc1 (configuration not stated)	Pf growth 96h inconclusive
Cc1ccccc1/C=N/N1C(=O)CSC1=S	Sm TGR block 10µM
CN(C)/C=C1\C(=O)ON=C1c1ccccc1	none
CCCSc1nc2ccccc2c(=O)n1-c1ccccc1OC	none (no result: Pf growth 96h, AmpC inh no detg, Pf growth 48h, SARS PLpro yeast)
CCN(C(=O)C(C)Sc1ccc(S(=O)(=O)N2CCOCC2)cn1)c1ccccc1 (configuration not stated)	Pf growth 96h inconclusive, Pf growth 48h 13µM
Cc1[nH]c2ccccc2c1/C=N/Nc1nncn1N	Pf growth 96h inconclusive (no result: Sm TGR block)
NS(=O)(=O)c1ccc(O)c(NC(=O)c2ccc([N+](=O)[O-])o2)c1	Sm TGR block inconclusive, Pf growth 96h 10.4µM, Pf growth 48h 7.38µM
CCOc1ccc(CCNC(=O)CS(=O)Cc2nc(-c3ccc(C)cc3)oc2C)cc1 (configuration not stated)	Sm TGR block 22µM
CC(C)CC(=O)Nc1c2c(nn1-c1ccc(F)cc1)CS(=O)C2 (configuration not stated)	Pf growth 48h inconclusive
COc1ccccc1NS(=O)(=O)c1cccc(NC(=O)Nc2ccc(Cl)cc2)c1	Pf growth 96h 10µM, Pf growth 48h inconclusive
Cc1ccccc1C(=O)N1CCC(N2CCN(Cc3ccc(F)cc3)C(=O)C2=O)CC1	none (no result: Pf growth 96h, AmpC inh no detg, Pf growth 48h, SARS PLpro yeast)
Cc1ccc2c(=O)cc(C(=O)Nc3c(C)n(C)n(-c4ccccc4)c3=O)oc2c1C	none (no result: Pf growth 96h, AmpC inh no detg, Pf growth 48h, SARS PLpro yeast)
Cc1ccccc1CN1C(=O)C(O)(c2c[nH]c3ccccc23)c2cc(Cl)ccc21 (configuration not stated)	none (no result: Pf growth 96h, AmpC inh no detg, Pf growth 48h, SARS PLpro yeast)
Cc1ccc(CNC(=O)C2CSC3(C)CCC(=O)N23)cc1 (configuration not stated)	none (no result: Sm TGR block, Pf growth 96h, Pf growth 48h, AmpC detergent)
Cc1noc(C)c1COc1ccccc1C(=O)NCc1ccccc1Cl	Pf growth 96h 5.2µM, AmpC inh no detg inconclusive, Pf growth 48h inconclusive, AmpC detergent inconclusive
Cc1cc(C)cc(C(=O)N2CC(C)SC2=Nc2cccc(S(=O)(=O)N(C)C)c2)c1 (configuration not stated)	Pf growth 96h inconclusive, Pf growth 48h 13µM
CCCOc1ccc(C(=O)NNC(=S)NC(C)=O)cc1	Pf growth 96h 0.329µM, Pf growth 48h inconclusive
CCN(CC)CCNCc1cc(Cl)c(OCC(=O)Nc2ccccc2)c(OC)c1	Pf growth 96h inconclusive, Pf growth 48h inconclusive
c1ccc(CSc2nnc3c(n2)OC(c2ccco2)Nc2ccccc2-3)cc1 (configuration not stated)	Sm TGR block 11µM, Pf growth 48h inconclusive
C=CCn1c(O)c(N=NC(=S)Nc2ccccc2F)c2cc(S(=O)(=O)N3CCOCC3)ccc21	Pf growth 48h 6.6µM
COc1cc(CNCCc2ccccc2F)ccc1OCC(=O)N1CCCCC1	Sm TGR block inconclusive, Pf growth 96h 13µM
COc1ccc(/C=C2/C(=O)ON=C2c2ccccc2)cc1OC	Sm TGR block inconclusive
Cc1ccc(Cl)cc1N1CCN(C(=O)C2CCCN(S(=O)(=O)c3ccc(Br)s3)C2)CC1 (configuration not stated)	none (no result: Pf growth 96h, AmpC inh no detg, Pf growth 48h, SARS PLpro yeast)
CCCCCCC#Cc1cncc(C(=O)NNC(=O)Nc2cc(Cl)cc(Cl)c2)c1	AmpC inh no detg 16µM
O=C(COC(=O)Cn1cnc2ccccc21)Nc1ccc(OC(F)F)cc1	none (no result: Sm TGR block, Pf growth 96h, Pf growth 48h, AmpC detergent)
COc1ccc(Nc2cc(C)nc(-n3nc(C)cc3C)n2)cc1Cl	none (no result: Pf growth 96h, AmpC inh no detg, Pf growth 48h, SARS PLpro yeast)
O=C(Cc1n[nH]c(=O)c2ccccc12)OCC(=O)c1ccccc1	none
Cc1cnc(C(=O)N2CCc3c([nH]c4ccccc34)C2c2ccc(F)cc2)cn1 (configuration not stated)	Pf growth 96h inconclusive, Pf growth 48h 5.2µM
O=C(NCCc1c[nH]c2ccccc12)C(=O)NCC(c1cccnc1)N1CCN(c2ccccc2)CC1 (configuration not stated)	Pf growth 96h 8.28µM, Pf growth 48h 13.1µM, AmpC detergent inconclusive
COc1cc(/C=N/NC(=O)COc2cccc(F)c2)ccc1OS(=O)(=O)c1ccc(C)cc1	Pf growth 96h 8.3µM, Pf growth 48h inconclusive
Oc1ccc(CCNc2c3ccccc3nc3ccccc23)cc1O	Pf growth 96h 3.3µM, Pf growth 48h 13µM, AmpC detergent inconclusive
Cc1cc(-c2c(C)[nH]n(-c3ccc(Cl)cc3)c2=O)n(-c2ccc(Cl)cc2)n1	Pf growth 96h 1µM, Pf growth 48h inconclusive
COc1cccc(NC(=O)Cn2c(=O)n(CCCCC(=O)NCCc3ccccc3)c(=O)c3ccccc32)c1	none (no result: Pf growth 96h, AmpC inh no detg, Pf growth 48h, SARS PLpro yeast)
CCc1nc(N2CCN(C(=O)c3ccccc3)CC2)c2c3c(sc2n1)CCCC3	Pf growth 48h inconclusive
O=C1C2=C(Nc3ccccc3SC2c2ccccc2C(F)(F)F)c2ccccc21 (configuration not stated)	none (no result: Pf growth 96h, AmpC inh no detg, Pf growth 48h, SARS PLpro yeast)
Cc1ccc(-n2nc3c(c2NC(=O)c2ccco2)CS(=O)C3)c(C)c1 (configuration not stated)	Sm TGR block 40µM, AmpC detergent inconclusive
O=c1cccc2n1CC1CC2CN(Cc2c(F)cccc2Cl)C1 (configuration not stated)	Pf growth 96h 9.3µM, AmpC detergent inconclusive
COc1cccc(N2CC(NC(=O)c3cccs3)CC2=O)c1 (configuration not stated)	none (no result: Pf growth 96h, AmpC inh no detg, Pf growth 48h, SARS PLpro yeast)
NC(=O)c1oc2ccccc2c1NC(=O)c1ccc([N+](=O)[O-])o1	Pf growth 48h 9.28µM, AmpC detergent inconclusive
COc1ccccc1CCC(=O)Nc1ccc(C)cc1Cl	AmpC detergent inconclusive
CN1CCc2nc3sc(C(=O)C45CC6CC(CC(C6)C4)C5)c(N)c3cc2C1	Sm TGR block inconclusive, Pf growth 96h 2.6µM, Pf growth 48h 9.3µM
